Calb FLC – C. albicans growth inhibition with fluconazole, primary screen, CaCi-2 strain, Alamar Blue fluorescence. actives 0.57% (n = 300,000). C. albicans CaCi-2 (fluconazole-resistant clinical isolate) + fluconazole, 48 h. growth inhibition, % (test concentration not listed). AID 1979, 2009;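 active = growth inhibition above about 58% in most replicates, limit read from the data, passing the limit was not always enough; inconclusive = exactly half the replicates above a set limit; inactive = most replicates below a set limit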;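 note: all wells also contain fluconazole at 8 µg/ml as a sub-toxic cotreatment; 0% = median of DMSO wells and 100% = median of geldanamycin control wells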
ALR H2O2 inh – inhibitors of human ALR sulfhydryl oxidase, primary screen, biochemical, H2O2 detection, HRP-luminol luminescence, single point | FAD-linked sulfhydryl oxidase ALR (Homo sapiens), P55789 | purified ALR, DTT oxidation | inhibition, % (test concentration not listed) | actives 3.8% (n = 290,000);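 active = mean replicate inhibition above about 79%, with every replicate also reaching it, limit read from the data; inconclusive = only one of the two criteria met; inactive = mean below limit and not every replicate reaching it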
Target sequence (P55789 whole entry, looked up): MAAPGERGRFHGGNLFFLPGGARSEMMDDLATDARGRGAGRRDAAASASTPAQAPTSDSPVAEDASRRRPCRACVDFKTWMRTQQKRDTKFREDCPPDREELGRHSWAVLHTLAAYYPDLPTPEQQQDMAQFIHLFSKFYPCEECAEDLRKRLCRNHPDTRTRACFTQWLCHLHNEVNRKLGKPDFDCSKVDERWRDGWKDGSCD
PP1 inh – PP1-alpha phosphatase inhibitors, primary screen, counter-screen for PP5 inhibitor project, biochemical, fluorescence, OMFP substrate, single point; Serine/threonine-protein phosphatase PP1-alpha catalytic subunit (Homo sapiens), P62136; purified PP1alpha; inhibition, % at 6.7 µM; actives 0.9% (n = 320,000);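 active = inhibition above the mean inhibition of all tested compounds plus 3 SD, computed separately for each screening campaign, cut at about 15% in these data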
Target sequence (P62136 whole entry, looked up): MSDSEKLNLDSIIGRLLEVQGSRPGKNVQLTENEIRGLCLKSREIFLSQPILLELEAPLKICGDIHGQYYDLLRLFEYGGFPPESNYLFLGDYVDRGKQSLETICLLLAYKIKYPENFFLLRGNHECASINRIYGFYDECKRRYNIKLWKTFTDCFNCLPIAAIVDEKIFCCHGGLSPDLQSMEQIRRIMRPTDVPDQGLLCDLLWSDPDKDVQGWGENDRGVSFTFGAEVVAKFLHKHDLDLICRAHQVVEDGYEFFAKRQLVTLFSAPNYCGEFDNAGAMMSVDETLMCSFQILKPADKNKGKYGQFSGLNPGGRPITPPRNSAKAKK
CSC inhib – cancer stem cell viability inhibitors, primary screen, luminescence; cancer stem cell-like cells viability; inhibition, % at 7.5 µM; actives 1.1% (n = 300,000); AID 2717, 2010; in the data active = inhibition above about 75%; inconclusive = no clear call, values can overlap the other calls; tested in HMLE shEcad cells
PP5 inh – PP5 phosphatase inhibitors, primary screen, biochemical, fluorescence; purified PP5c, OMFP substrate fluorescence; inhibition, % at 6.7 µM; actives 0.18% (n = 320,000); AID 1987, 2009;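 active = inhibition above the campaign's mean inhibition across all tested compounds plus 3 SD, cut at about 9.5% in these data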;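 note: 0% = DMSO only and 100% = 100 µM cantharidin control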
* = called active by the depositor. The list is not random: actives were taken first. Their share in the collection is about 5.4%.

COc1cc(/C=C2/SC(=S)N(Cc3ccccc3)C2=O)cc(Cl)c1O was read as Calb FLC -7.4, ALR H2O2 inh 47.5, PP1 inh -2.5, CSC inhib 116.8* and PP5 inh 0.1.
Screening O=[N+]([O-])c1c(NCCCO)cc(Sc2ccc(Cl)cc2)c2nonc12 returned Calb FLC -8.7, ALR H2O2 inh 21.7, PP1 inh 2.0, CSC inhib 87.7* and PP5 inh 2.7.
For O=C(O)CN1C(=O)/C(=C\c2cn(-c3ccccc3)nc2-c2ccccc2)SC1=S the results were Calb FLC 6.5, ALR H2O2 inh 26.1, PP1 inh 0.9, CSC inhib 31.0 and PP5 inh -1.0.
CC(C)(C)C1CCC(OC(=O)C[N+]2(C)CCCCC2)CC1 (stereo not drawn) was read as Calb FLC 78.8*, ALR H2O2 inh -4.5, PP1 inh 2.3, CSC inhib 57.8 and PP5 inh 2.5.
CC(C)c1ccc(NC2CCCN(C(=O)c3cscn3)C2)cc1 (stereo not drawn) was read as Calb FLC -5.6, ALR H2O2 inh 99.4* and CSC inhib 0.8.
Screening COc1cccc(-n2c(-c3ccccc3)c[nH]c2=S)c1 returned Calb FLC -12.2, ALR H2O2 inh 16.7, PP1 inh 5.7, CSC inhib -11.7 and PP5 inh 3.7.
Screening CC(=O)Nc1ccc(SC[C@H](C)CN2CC[C@H](C(C)(C)C)CCC2=O)cc1 returned ALR H2O2 inh 99.2*, PP1 inh -1.5, CSC inhib 101.9* and PP5 inh 1.7.
Screening O=C(CN1C(=O)/C(=C\c2ccccc2Br)Oc2ccccc21)NCCCN1CCOCC1 returned Calb FLC -4.6, ALR H2O2 inh -4.3, PP1 inh -2.3, CSC inhib -10.9 and PP5 inh 1.2.
Screening CCc1ccc(OCC(=O)NNC(=S)NC(=O)C2CC2)c(Br)c1 returned Calb FLC 107.1*, ALR H2O2 inh 12.5 and CSC inhib -11.4.
`COC(=O)C(C)Oc1ccc(-c2nccc(-c3cccs3)n2)cc1` (stereo not drawn) gave Calb FLC 3.0, ALR H2O2 inh 1.3, PP1 inh -1.8 and PP5 inh 3.3.
For S=c1nccc(-c2cccs2)[nH]1 the results were Calb FLC -6.4, ALR H2O2 inh 99.1*, PP1 inh -4.1, CSC inhib 0.6 and PP5 inh 1.2.
For Oc1ccc(-c2nccc(-c3cccs3)n2)cc1 the results were Calb FLC -7.4, ALR H2O2 inh 88.6*, PP1 inh -3.7, CSC inhib 13.9 and PP5 inh 1.3.
For Cc1cc(C)n(CC2CC(=O)N(c3cc(Cl)cc(Cl)c3)C2=O)n1 (stereo not drawn) the results were Calb FLC 24.5, ALR H2O2 inh 8.7, PP1 inh -1.4, CSC inhib -3.8 and PP5 inh -0.2.
Screening CN(CCOc1ccccc1)C(=O)CCc1c[nH]c2ccccc12 returned Calb FLC -2.3, ALR H2O2 inh 96.0*, PP1 inh -0.9, CSC inhib -1.2 and PP5 inh -2.1.
Screening Cc1ccccc1N=C1SC(CC(=O)Nc2ccc3ccccc3c2)C(=O)N1Cc1ccccn1 (stereo not drawn) returned Calb FLC 1.4, ALR H2O2 inh -2.6, PP1 inh 6.9, CSC inhib 78.1* and PP5 inh 5.6.
Screening CN=C1S/C(=C\c2ccc(O)c(OC)c2)C(=O)N1C returned Calb FLC 2.5, ALR H2O2 inh 74.5, PP1 inh -4.1, CSC inhib 9.6 and PP5 inh 3.1.
For COc1cccc(-n2ccnc2SCC(=O)N2CCCc3ccccc32)c1 the results were Calb FLC 2.7, ALR H2O2 inh 31.4, PP1 inh -0.1, CSC inhib -9.6 and PP5 inh 4.4.
`Cc1ccc(-c2nc(CSCC(=O)N3CCOCC3)c(C)o2)cc1` gave Calb FLC 4.1, ALR H2O2 inh 99.1*, PP1 inh -0.1, CSC inhib -0.7 and PP5 inh 0.4.
For O=C(CSc1nc2ccccc2s1)N1CCN(C(=O)c2ccco2)CC1 the results were Calb FLC -5.9, ALR H2O2 inh 98.6*, PP1 inh 1.0, CSC inhib -6.3 and PP5 inh 2.6.
Screening CCOC(=O)CCC(=O)c1c(C)oc2ccc(OC)cc12 returned Calb FLC 5.1, ALR H2O2 inh -12.0, PP1 inh -2.8 and PP5 inh -2.3.
For O=c1c2ccccc2nc(/C=C/c2ccc(Br)cc2)n1CCO the results were Calb FLC 0.7, ALR H2O2 inh -7.1, PP1 inh -0.8, CSC inhib 77.5* and PP5 inh 2.4.
COc1cc(/C=C/c2ccc(O)cc2)cc(OC)c1 was read as Calb FLC 3.1, ALR H2O2 inh 80.0*, PP1 inh 3.6, CSC inhib 1.5 and PP5 inh 3.5.
For Cc1[nH]c2ccccc2c1CCNC(=O)CCC(=O)c1ccccc1 the results were Calb FLC 6.4, ALR H2O2 inh 95.3*, PP1 inh -1.9, CSC inhib 3.1 and PP5 inh 1.0.
`COC(=O)CSc1ccc(C#N)c(SCC(=O)OC)c1` gave Calb FLC 2.7, ALR H2O2 inh 98.9*, PP1 inh 0.0, CSC inhib -18.6 and PP5 inh -0.5.
Screening N#C/C(=C\c1ccc[nH]1)C(=O)c1ccccc1 returned Calb FLC 6.1, ALR H2O2 inh -4.2, PP1 inh 1.5, CSC inhib 7.6 and PP5 inh -0.8.
For CC(C)(C)c1cc(C(c2cccnc2)N2CCN(CCO)CC2)cc(C(C)(C)C)c1O (stereo not drawn) the results were Calb FLC 6.7, ALR H2O2 inh 36.6, PP1 inh -0.3, CSC inhib 195.5* and PP5 inh 1.4.
O=C(NN1C(=O)/C(=C/c2ccc(O)cc2)SC1=S)c1cccc(O)c1 was read as Calb FLC 5.5, ALR H2O2 inh 99.2*, PP1 inh -8.4, CSC inhib 3.6 and PP5 inh -2.1.
Screening CCOC(=O)c1ccc(-n2[nH]c(-c3ccccc3)cc2=O)cc1 returned Calb FLC 13.3, ALR H2O2 inh -33.4, PP1 inh 8.9, CSC inhib 79.0* and PP5 inh 2.4.
Screening c1ccc(OCc2nc(-c3ccccc3)no2)cc1 returned ALR H2O2 inh -0.5, PP1 inh 0.0, CSC inhib -4.6 and PP5 inh 2.6.
For COc1cc(/C=N/N=C2/NC(=O)C(c3ccccc3)S2)ccc1O (stereo not drawn) the results were Calb FLC 17.2, ALR H2O2 inh 98.6*, PP1 inh -0.5, CSC inhib -5.7 and PP5 inh 0.9.
`COC1=C/C(=C/c2c(N)n3c(nc2=O)sc2cc(S(C)(=O)=O)ccc23)C=CC1=O` gave Calb FLC -3.2, ALR H2O2 inh 99.5*, PP1 inh 0.5, CSC inhib -3.5 and PP5 inh 3.3.

From PubChem BioAssay
